High-throughput results: PubChem BioAssay, National Center for Advancing Translational Sciences (NCATS)
Shown are actives, neighbours in structure and some others; about 2.2% of the full set was active somewhere.
LDHA block = qHTS assay for inhibitors of human lactate dehydrogenase; L-lactate dehydrogenase A chain (Homo sapiens), P00338; purified LDHA, NADH/diaphorase-resazurin fluorescence; active compounds read low; activity change, % (values are at about 110 or 230 µM); hit rate 0.15% among 480,000; AID 1347041, 2019; in the data active = activity change below about -30%; inconclusive = mostly about -25% to -30%;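 also: plate controls were DMSO wells for no effect and wells without enzyme for full effect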
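Enzyme activity of human lactate dehydrogenase 5 (2 nM; 0.06 mM NADH, 0.2 mM pyruvate, 5 min, RT) is measured via a resazurin/diaphorase fluorescence readout of residual NADH.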
HepG2 viability = qHTS for Inhibitors of TGF-b: Cytotox Counterscreen; HepG2 CAGA-GFP viability, ATP luminescence, 18 h; Potency, µM (top dose mostly 46.1 µM), for the others: top-dose activity change, negative = cytotoxicity, hits mostly cytotoxic; hit rate 0.76% among 410,000; AID 588856, 2011; also: potency is read from the fitted curve at half-maximal effect
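CellTiter-Glo luminescence gave cytotoxicity after 18 hours at 37 degrees C. The cells were HepG2 CAGA-GFP in 1% FBS DMEM, stimulated with 500 pg/mL TGF-beta after compound addition. %Activity was normalised to no-cell wells (complete cell-killing) and DMSO (no toxicity), and curves were fitted and classified.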
S2 tox = Viability Counterscreen for Primary qHTS for Inhibitors of ATXN expression | hit rate 0.49% among 400,000 | S2 cells (HEK-293 line with an ATXN2-luciferase reporter) viability, CellTiter-Fluor protease fluorescence, 24 h | Potency, µM (doses to about 56.7 µM), usual class: cytotoxic | AID 651635, 2014; also: potency is read from the fitted curve at half-maximal effect; nearly all actives have a fitted effect of over 40% in size
TGFb inhibitor = qHTS for Inhibitors of TGF-b; HepG2 CAGA-GFP TGF-b/SMAD3 reporter, GFP fluorescence, 18 h; TGF-beta stimulated, 500 pg/mL final; Potency, µM (top dose mostly 46.1 µM), inactives show at the highest dose activity, negative = inhibition, actives largely listed as inhibitors; hit rate 1.2% among 410,000; AID 588855, 2011; also: potency is read from the fitted curve at half-maximal effect; % is scaled to controls: 0 for no effect and ±100 for the full control effect; nearly all actives have a fitted effect of over 65% in size
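HEPG2 CAGA-GFP cells (1000/well, DMEM with 1% FBS) were pre-incubated 2 h at 37 degrees C, given compound by pin tool, then stimulated with TGF-beta at 500 pg/mL final for 18 h before per-cell GFP fluorescence imaging.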
mIDH1 inhibitor = qHTS for Inhibitors of mutant isocitrate dehydrogenase 1 (IDH1): qHTS | Isocitrate dehydrogenase [NADP] cytoplasmic (Homo sapiens), O75874 | hit rate 0.093% among 390,000 | Potency, µM (top dose mostly 76.6 µM), without a hit: at the highest dose activity change, negative = inhibition, most hits filed as inhibitors | IDH1-R132H enzyme, NADPH consumption, diaphorase/resazurin fluorescence; also: potency is read from the fitted curve at half-maximal effect; % is scaled to controls: 0 for no effect and ±100 for the full control effect; nearly all actives have a fitted effect of over 65% in size
Target sequence (O75874 whole entry R132H, stated change not applied): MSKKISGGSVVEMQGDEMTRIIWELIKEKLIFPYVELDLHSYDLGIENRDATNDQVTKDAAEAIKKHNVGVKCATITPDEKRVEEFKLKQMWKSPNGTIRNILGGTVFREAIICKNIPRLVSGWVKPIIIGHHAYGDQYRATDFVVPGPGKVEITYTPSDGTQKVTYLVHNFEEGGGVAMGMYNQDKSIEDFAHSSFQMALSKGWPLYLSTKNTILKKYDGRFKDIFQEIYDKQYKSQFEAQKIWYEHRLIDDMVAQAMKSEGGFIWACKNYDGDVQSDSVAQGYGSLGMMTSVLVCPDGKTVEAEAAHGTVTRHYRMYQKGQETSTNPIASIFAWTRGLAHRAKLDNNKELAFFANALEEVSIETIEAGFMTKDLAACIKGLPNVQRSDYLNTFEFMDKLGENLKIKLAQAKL
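IDH1-R132H (0.5 ug/mL dispensed) in pH 7.5 Tris buffer was preincubated 30 min with compound, then given a substrate mix of 0.016 mM NADPH and 2 mM alpha-KG for 80 min at room temperature; remaining NADPH was read by diaphorase/resazurin fluorescence.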
ATXN2 expr inh = Primary qHTS for Inhibitors of ATXN expression; Potency, µM (top dose mostly 57 µM), for the others: top-dose activity change, negative = inhibition, usual class: inhibitors; hit rate 0.72% among 360,000; HEK-293 ATXN2-luciferase reporter, luminescence, 24 h; AID 1745845, 2022; also: potency is read from the fitted curve at half-maximal effect; % is scaled to controls: 0 for no effect and ±100 for the full control effect; nearly all actives have a fitted effect of over 55% in size
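ATXN2-luciferase reporter cells (luciferase flanked by upstream and downstream ATXN2 gene portions) were treated 24 h at 37 °C with compounds at up to 57 uM. SteadyGlo luminescence gave expression; GF-AFC fluorescence gave viability.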
Starred values were filed as active, the others as inactive; i = inactive; ? = inconclusive; / = no result given. Unless noted, calls follow the shape of the dose curve; as a rule, active = well fitted curve in the direction sought with a large enough effect; inconclusive = small, poorly fitted or top-dose-only effect, or another doubt; inactive = no such curve, though single readings can be large; an effect the other way counts as inactive or inconclusive.

SMILES	LDHA block	HepG2 viability	S2 tox	TGFb inhibitor	mIDH1 inhibitor	ATXN2 expr inh
COc1ccc2oc(=O)c(/C(C)=N/O)cc2c1	0	/	/	/	/	/
CN1CCN(CCCNC(=O)c2ccc3c(Cl)c4c(nc3c2)CCCC4)CC1	-2	-44%	i	11µM*	0%	/
CSc1ncc(CN2CCc3c([nH]c4ccccc34)C2c2cccc(O)c2)cn1 (centres undefined)	2	-80%	i	11µM*	-2%	-38%
CCOc1cc(C2Sc3ccccc3NC3=C2C(=O)c2ccccc23)ccc1O (centres undefined)	0	-35%	32µM*	-33%	7%	?
Cc1nn(C(=O)C2CCCN2S(=O)(=O)c2ccc(F)cc2)c(C)c1Sc1ccccc1 (centres undefined)	-34*	/	/	/	/	/
c1ccc(-c2onc(-c3ccco3)c2-c2ccc3[nH]ccc3c2)cc1	0	-40%	i	14µM*	17%	-11%
COc1ccc(C(=O)NCCn2cc(SCc3cccc(F)c3)c3ccccc32)cc1OC	-1	-22%	?	?	-17%	18µM*
COc1ccc(/C=N/N=C2/NC(=O)C(CC(=O)O)S2)cc1OCc1ccc(Cl)cc1Cl (centres undefined)	-45*	1%	i	-6%	-3%	0%
CCN(Cc1ccncc1)Cc1ccc2c(c1)CN(C(=O)c1cccc3c(C)c(C)[nH]c13)CCO2	/	/	i	/	/	/
O=C1CC(C(=O)N2CCC(N3CCC(C(=O)NC4CC4)CC3)CC2)c2ccccc21 (centres undefined)	-4	15%	i	1%	5%	/
Cc1nc2c(OCc3ccc(Cl)cc3Cl)cccn2c1N(C)Cc1cccs1	-3	11µM*	/	?	/	8.9µM*
OC(c1cc(F)cc(Cl)c1)c1ncc(-c2ccc3ccccc3c2)[nH]1 (centres undefined)	-10	-106%	?	18µM*	/	-36%
O=C(Nc1ccc(Cl)cc1)N1CCCN(Cc2ccc(F)cc2)C1	-6	11µM*	?	?	-4%	?
CCCCCCCCOC(=O)c1c(CSC(=N)N)n(C)c2cc(Br)c(OC(C)=O)cc12	-10	11µM*	32µM*	?	?	/
COc1cc2ccccc2cc1C(=O)N1CC(C)CC(C)C1 (centres undefined)	-1	7%	i	-16%	1%	-21%
Cc1cccc(N2CCN(C(=O)C3CCN(C(=O)c4cc5sccc5n4C)CC3)CC2)c1C	-2	-12%	/	11µM*	-5%	/
CCN(CC)S(=O)(=O)c1ccc2c(c1)c(=O)c(C(=O)NCCN(C)CCc1ccccc1)cn2C	-1	-23%	?	1%	3%	-7%
O=C(/C=C/c1ccc([N+](=O)[O-])cc1)NCCc1ccc(F)cc1	-1	1%	?	?	8%	/
O=C1CC[C@@H](O)CCN1CC[C@H](Sc1ccccc1)c1ccccc1	-3	-10%	i	1%	6%	-5%
O=C(Cn1ncc(Cl)c(Cl)c1=O)c1ccc(Cl)cc1	-2	18µM*	?	?	3%	?
O=C(CN(Cc1ccc(F)cc1)S(=O)(=O)c1ccc(Cl)cc1)NCCO	-12	/	/	/	/	/
FC(F)(F)c1nc2nc(Cl)c(Cl)nc2[nH]1	-5	-3%	?	-11%	13%	/
O=C1/C(=N\S(=O)(=O)c2cccs2)C([n+]2ccccc2)=C([O-])c2ccccc21	11	-111%	11µM*	2µM*	21%	/
CCN(C(=O)c1cc(S(=O)(=O)N2CCOCC2)cn1C)c1cccc(C)c1	-2	-1%	i	6%	-6%	-13%
